The supplement of paper PMC6992640
± gives the standard deviation of the averaged measurements.

These compounds were tested on UCD52 (cells of a triple-negative basal-like breast cancer xenograft) (assay: cell viability (% of vehicle); higher = less cytotoxic). Settings: 10 µM; 72 h.
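Further: PDX cells carrying CMV promoter-driven luciferase, viability read as total photon flux per second by IVIS imaging following D-luciferin, vehicle control 0.1% DMSO.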

Compound	cell viability
CC1COc2c(N3CCN(C)CC3)c(F)cc3c(=O)c(C(=O)O)cn1c23 (configuration not stated) [Ofloxacin]	138.6 ± 1
Cc1cc(Nc2cc(N3CCN(C)CC3)nc(Sc3ccc(NC(=O)C4CC4)cc3)n2)n[nH]1 [VX-680 (MK-0457,Tozasertib)]	66.5 ± 10
O=C([O-])P(=O)([O-])[O-].[Na+].[Na+].[Na+] [Foscarnet Sodium]	86.4 ± 3
Cc1onc(-c2ccccc2Cl)c1C(=O)NC1C(=O)N2C1SC(C)(C)C2C(=O)[O-].O.[Na+] (configuration not stated) [Cloxacillin Sodium]	154 ± 38
CNCc1ccc(-c2[nH]c3cc(F)cc4c3c2CCNC4=O)cc1.O=P(O)(O)O	126 ± 39
CN1CCC(OC(c2ccccc2)c2ccccc2)CC1.Cl [Diphenylpyraline HCl]	75.5 ± 12
COc1cc(OC)c(C(=O)CCCN2CCCC2)c(OC)c1.Cl [Buflomedil HCl]	92.5 ± 16
CC(=O)Oc1ccccc1C(=O)O [Aspirin (Acetylsalicylic acid)]	142 ± 13
CCN(CCCc1ccccc1)CCCc1ccccc1.O=C(O)CC(O)(CC(=O)O)C(=O)O [Alverine Citrate]	59.9 ± 0.87
CC#CCn1c(N2CCCC(N)C2)nc2c1c(=O)n(Cc1nc(C)c3ccccc3n1)c(=O)n2C (configuration not stated) [Linagliptin (BI-1356)]	136 ± 2.3
Cc1cc2c(s1)=Nc1ccccc1NC=2N1CCN(C)CC1 [Olanzapine]	87.7 ± 4.5
CC1(O)CC(c2nc(-c3ccc4ccc(-c5ccccc5)nc4c3)c3c(N)nccn23)C1 (configuration not stated) [Linsitinib]	71.6 ± 2.8
Cc1cn(C2CC(O)C(CO)O2)c(=O)[nH]c1=O (configuration not stated) [Telbivudine]	95.5 ± 9.2
Nc1ncnc2c1ncn2C1OC(CO)C(O)C1O (configuration not stated) [Adenosine]	95.7 ± 3.5
CC(=O)[C@@]1(O)CC[C@H]2[C@@H]3CCC4=CC(=O)CCC4=C3[C@@H](c3ccc(N(C)C)cc3)C[C@@]21C [Ulipristal]	93.5 ± 11
Cc1c(OCC(F)(F)F)ccnc1CS(=O)c1nc2ccccc2[nH]1 (configuration not stated) [Dexlansoprazole]	143 ± 8.5
c1cc(CN2CCCNCCNCCCNCC2)ccc1CN1CCCNCCNCCCNCC1 [Plerixafor (AMD3100)]	92.3 ± 9.7
COS(=O)(=O)[O-].C[N+]1(C)CCC(=C(c2ccccc2)c2ccccc2)CC1 [Diphemanil Methylsulfate]	94.5 ± 13
CC(O)C1C(=O)N2C(C(=O)OCOC(=O)C(C)(C)C)=C(SC3CN(C4=NCCS4)C3)C(C)C12 (configuration not stated) [Tebipenempivoxil]	97.2 ± 11

Compound	cell viability
CS(=O)(=O)N1CCN(Cc2cc3nc(-c4cccc5[nH]ncc45)nc(N4CCOCC4)c3s2)CC1	88.5 ± 15
O=C(NC(CO)C(O)c1ccc([N+](=O)[O-])cc1)C(Cl)Cl (configuration not stated) [Chloramphenicol]	92.9 ± 3.5
Cc1ccc(Nc2nccc(N(C)c3ccc4c(C)n(C)nc4c3)n2)cc1S(N)(=O)=O.Cl	90.5 ± 2.9
CC(C)OC(=O)OCOP(=O)(COC(C)Cn1cnc2c(N)ncnc21)OCOC(=O)OC(C)C.O=C(O)C=CC(=O)O (configuration not stated) [Tenofovir Disoproxil Fumarate]	106 ± 12
CC1(C)SC2C(NC(=O)C(C(=O)[O-])c3ccccc3)C(=O)N2C1C(=O)[O-].[Na+].[Na+] (configuration not stated) [Carbenicillin, Disodium Salt]	85.4 ± 3.6
CC1C(=O)OC2CC34C5CC(C(C)(C)C)C36C(OC(=O)C6O)OC4(C(=O)O5)C21O (configuration not stated) [Ginkgolide A]	91.6 ± 10
CNS(=O)(=O)Cc1ccc2[nH]cc(CCN(C)C)c2c1 [Sumatriptan]	98 ± 7.2
Nc1nc(=O)c2c([nH]1)NCC(CNc1ccc(C(=O)NC(CCC(=O)[O-])C(=O)[O-])cc1)N2C=O.O.O.O.O.O.[Ca+2] (configuration not stated) [Leucovorin Calcium]	122 ± 2.5
Nc1nc(Cl)nc2c1ncn2C1OC(CO)C(O)C1F (configuration not stated) [Clofarabine]	143 ± 24
Cc1cc(C2CCCCC2)n(O)c(=O)c1 [Ciclopirox]	92.7 ± 3.6
NC(=O)C(CCC(F)(F)F)N(Cc1ccc(-c2ncon2)cc1F)S(=O)(=O)c1ccc(Cl)cc1 (configuration not stated)	81.58 ± 0.81
CC(=O)O[C@@]12CO[C@@H]1C[C@H](O)[C@@]1(C)C(=O)[C@H](O)C3=C(C)[C@@H](OC(=O)[C@H](O)[C@@H](NC(=O)OC(C)(C)C)c4ccccc4)C[C@@](O)([C@@H](OC(=O)c4ccccc4)[C@H]21)C3(C)C [Docetaxel]	82 ± 10
O=C(Oc1ccccc1C(=O)O)c1ccccc1O [Sasapyrine]	90.2 ± 1.2
CCCNS(=O)(=O)Nc1ncnc(OCCOc2ncc(Br)cn2)c1-c1ccc(Br)cc1 [Macitentan]	75.383 ± 0.03
CCCCCCCCCC(=O)NC(Cc1c[nH]c2ccccc12)C(=O)NC(CC(N)=O)C(=O)NC(CC(=O)O)C(=O)NC1C(=O)NCC(=O)NC(CCCN)C(=O)NC(CC(=O)O)C(=O)NC(C)C(=O)NC(CC(=O)O)C(=O)NCC(=O)NC(CO)C(=O)NC(C(C)CC(=O)O)C(=O)NC(CC(=O)c2ccccc2N)C(=O)OC1C (configuration not stated) [Daptomycin]	118 ± 18
COc1nc(C)nc(Cl)c1NC1=NCCN1 [Moxonidine]	82.9 ± 13
NCCCCC(NC(CCc1ccccc1)C(=O)O)C(=O)N1CCCC1C(=O)O.O.O (configuration not stated) [Lisinopril dihydrate]	105 ± 0.53
Cc1cc(C2CCCCC2)n(O)c(=O)c1.NCCO [Ciclopirox ethanolamine]	63.4 ± 8.2
